# Only some compounds are listed: those with a hit (about 1.8% of all), similar ones and a draw of the others.
# Peg3 imprint: inducers of genomic imprint erasure in mouse ES cells | mouse ES Peg3-LacZ reporter, beta-gal luminescence, 40 h | Potency, µM (top dose mostly 60.7 µM), inactives show at the top dose activity change, positive = activation, usual class: activators | 110,000 compounds, 0.02% hits | AID 1948
#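 Readout: BetaGlo luminescence (5 min, room temp) for LacZ from the normally silent maternal Peg3 allele in female Peg3LacZ-Neo ES cells. Cells 300/well, 40 h, 37C, 5% CO2. Data normalized per plate to negative controls.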
# p53ts 39C tox: p53ts cell cytotoxicity, nonpermissive temperature | H1299-p53A138V viability at 39C, ATP luminescence, 24 h | AID 902 | 130,000 compounds, 1.5% hits | Potency, µM (titrated, usually from 46.1 µM), inactives show top-dose activity change, negative = cell killing, hits mostly cytotoxic; further: on the % scale 0 is the no-effect control and ±100 the full control effect; nearly all actives have a fitted effect of over 55% in size
# p53ts 32C kill: p53ts cell cytotoxicity, permissive temperature; H1299-p53A138V at 32C, ATP luminescence viability, 24 h; Potency, µM (top dose mostly 46.1 µM), inactives show at the top dose activity change, negative = cytotoxicity, actives largely listed as cytotoxic; 130,000 compounds, 0.93% hits;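 further: 0% = DMSO and -100% = full killing by reference compound; nearly all actives have a fitted effect of over 55% in size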
#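 Viability by ATPlite luminescence after 24 h compound treatment (up to 46 uM) at the permissive 32C. Cells are H1299 carrying p53 A138V. Scale runs from DMSO basal to 100 uM tamoxifen as full kill; AC50 from Hill fits.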
# IkB sig inh: inhibitors of IkB signaling in ABC-DLBCL cells; ABC-DLBCL IkBa-CBG/CBR dual luciferase ratio, 4 h; response scale: scaled: untreated 0%, proteasome inhibitor 100%; Potency, µM (titrated, usually from 57.1 µM), inactives show at the highest dose IkBa stabilization activation; 110,000 compounds, 0.04% hits; active means well fitted curve in the direction sought with a large enough effect in the signal ratio, not every such curve was filed as active; inconclusive means small, poorly fitted or top-dose-only effect, or a change in a side signal; the % refers to the signal ratio;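 further: the direction sought is a rising ratio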
#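 In this assay, an IκBα–CBG68 fusion accumulates when IKK-driven degradation is blocked; native CBR normalizes for cell number. OCI-Ly3 cells were treated 4 h with compound and doxycycline, then green and red light read after Chroma-Glo addition.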
# An asterisk follows results filed as active; u = inconclusive; x = not tested or not shown; [ ] = dose if it differs, or a comment. Unless noted, the call rests on the fitted dose curve; in most records, active means well fitted curve in the direction sought with a large enough effect; inconclusive means small, poorly fitted or top-dose-only effect, or another doubt; inactive means no such curve, though single readings can be large; an effect the other way counts as inactive or inconclusive. Potency means the concentration at half of the fitted maximal effect.
SMILES,Peg3 imprint,p53ts 39C tox,p53ts 32C kill,IkB sig inh
Cc1nnc(NC(=O)c2sc3ccccc3c2Cl)s1,-51.9%,0.631µM*,1.26µM*,u
COc1ccc(OC)c(CNC(=O)c2cc(-c3ccc(Cl)s3)nc3ccccc23)c1,-6.3%[10.9 µM],-6.9%,1.5%,u
CCn1c(=O)cc(C(=O)OC)sc1=Nc1ccc(F)c(F)c1,-38.6%,16.9%,20µM*,u
CCCCN(C)CCNC(=O)C1CCN(c2nc3ccc(CC)cc3s2)CC1,-9.1%[10.9 µM],15.8µM*,10µM*,u
CCCN1C=CC(=C2C(=O)c3ccccc3C2=O)C=C1,-95.8%,0.316µM*,0.199µM*,u
O=C(O)c1ccc2nc(-c3cc4cccc(O)c4oc3=O)[nH]c2c1,-95.5%[10.9 µM],u,10µM*,u
CC1CCCCN1c1nc(-c2ccc(C(C)(C)C)cc2)nc2ccccc12 (stereo not drawn),-7.1%[10.9 µM],10µM*,10µM*,8.2%
Cc1ccc(NC(=O)c2cccc(Cl)c2)nc1,-68.1%,-13.7%,-14.1%,0.4%
O=C(O)c1ccncc1.O=C(O)c1ccncc1.[Cl][Pt]([Cl])([Cl])[Cl],-2.3%[10.9 µM],12.8%[9.22 µM],-0.7%[9.22 µM],-2.0%[11.4 µM]
O=c1cc(-c2cccc(O)c2)oc2cccc(O)c12,-19.0%,-3.9%,-2.9%,x
CCn1nc(C)c(CCN(C)C(=O)Nc2cc(C)cc(C)c2)c1C,-7.8%[10.9 µM],-9.8%,-2.1%,1.5%
CCCCCS(=O)(=O)c1oc(-c2cccs2)nc1S(=O)(=O)c1ccc(C)cc1,-21.5%[10.9 µM],3.16µM*,u,u
Cc1ccc2c(c1)c1c3n2CCN[C@H]3CCC1,3.6%,u,-0.8%,0.1%
O=C(c1ccc(N2CCOCC2)cc1)c1cccs1,-68.7%,7.94µM*,12.6µM*,u
COc1ccc(OC(=O)c2cc(-c3ccc4c(c3)OCCO4)on2)cc1,-21.1%[10.9 µM],12.6µM*,12.6µM*,0.6%
FC(F)(F)c1cccc(Nc2nc3nonc3nc2Nc2ccc(Cl)cc2)c1,-25.9%[10.9 µM],15.8µM*,u,u
COc1ccc(OC2C=CC(C#Cc3ccc(F)cc3F)OC2CO)cc1 (stereo not drawn),x,-8.7%[9.22 µM],-15.0%[9.22 µM],x
Cc1cc(C)cc(Nc2cc(C(=O)NCCCN(Cc3ccccc3)C(C)C)c3ccccc3n2)c1,-12.0%[10.9 µM],15.8µM*,-15.7%,u
O=C(CSc1nnc2[nH]c(=O)cc(-c3ccccc3)n12)Nc1ccccc1C(F)(F)F,-9.0%[10.9 µM],u,u,1.5%
CCc1ccc(NC(=O)CSc2ccc(-c3sc(-c4ccccc4)nc3C)nn2)cc1,-10.2%[10.9 µM],-18.2%,0.3%,u
COc1ccc(/C=C/C(=O)Nc2ccc3nc4c(c(Nc5ccccc5OC)c3c2)CCCC4)cc1,-34.8%[10.9 µM],-7.1%,-8.2%,u
Cn1ccc2cc3c(cc21)CCN3C(=O)Nc1cccnc1,-30.9%,10µM*,10µM*,-0.2%
c1cncc(Nc2nc(-c3cccnc3)cs2)c1,-15.1%,2.2%,8.8%,-9.1%
CC(=O)c1c(O)c(C)c(O)c2c1OC1=CC(=O)[C@H](C(C)=O)C(=O)[C@]12C,x,x,x,0.0%[11.4 µM]
COc1cccc(-n2c(SCC(=O)Nc3cccc(Cl)c3)nc3c(oc4ccccc43)c2=O)c1,3.9%[10.9 µM],-11.5%,7.9%,u
SMILES,Peg3 imprint,p53ts 39C tox,p53ts 32C kill,IkB sig inh
O=C(Nc1nnc(S(=O)(=O)N2CCCC2)s1)c1ccc(F)cc1,-4.9%[10.9 µM],-21.3%,-2.8%,0.7%
COc1ccc(-c2cc3nc4n(c(=O)c3s2)CCC4)cc1,-89.4%,5.01µM*,5.01µM*,2.9%
CCc1ccc(S(=O)(=O)Nc2ccc(O)c(C(=O)O)c2)cc1,x,9.9%,3.5%,x
COc1cccc(CNS(=O)(=O)c2cc3[nH]c(=O)c(=O)[nH]c3cc2C)c1,x,x,-7.2%,x
CC(C)c1ccc(NC(=O)c2csnn2)cc1,-51.5%,15.8µM*,12.6µM*,-2.0%
Cc1ccc(Cl)cc1Nc1nn2c(=O)c3ccc(C(=O)NCc4ccc(F)cc4)cc3nc2s1,-11.8%[10.9 µM],12.6µM*,0.7%,u
CC(C)N(CCC(=O)c1ccc2ccccc2c1)Cc1ccccc1,-34.3%,31.6µM*,20µM*,u
CC[C@H](C)[C@@H]1O[C@]2(CC[C@@H]1C)C[C@H]1C[C@H](CC=C(C)[C@@H](O[C@@H]3C[C@H](OC)[C@H](O[C@@H]4C[C@H](OC)[C@H](O)[C@H](C)O4)[C@H](C)O3)[C@@H](C)C=CC=C3CO[C@@H]4[C@@H](O)C(C)=C[C@@H](C(=O)O1)[C@]34O)O2,-23.9%[16.8 µM],12.6µM*,u,1.5%[25.6 µM]
CC(C)Oc1ccc(CNC(=O)Nc2ccc3c(c2)N(C)C(=O)c2ccccc2S3)cc1,-6.3%[10.9 µM],-28.4%,-8.6%,0.5%
c1ccc2c(c1)Cc1cc3cc4c(cc3nc1-2)OCO4,-90.3%,1.26µM*,1µM*,x
FC(F)(F)c1cccc(Nc2c3c(nc4ccc(Cl)cc24)CCC3)c1,10.5%[10.9 µM],12.6µM*,11.2µM*,u
CCN1CCN(c2cc(C)c3cc(NC(=O)Cc4ccc(OC)c(OC)c4)ccc3n2)CC1,-17.4%,-9.4%,-6.8%,0.0%
C=CCn1c(=O)n(CC=C)c(=O)n(CC=C)c1=O,6.8%,1.1%,-0.8%[1.84 µM],0.0%
Clc1ccc(-c2nnn3c2nc(NCc2ccc4c(c2)OCO4)c2ccccc23)cc1,-1.5%[10.9 µM],-21.3%,9.4%,u
COc1ccc(-c2cc(C(F)(F)F)nc(S(=O)(=O)CCCC(=O)Nc3cccc(O)c3)n2)cc1OC,-8.6%[10.9 µM],3.16µM*,u,u

# Source: PubChem BioAssay (National Center for Advancing Translational Sciences (NCATS))
